# Results from PubChem BioAssay AID1159580 (chemical genetic matrix, 2015).
# Out of some 5,500 compounds screened, about 2,000 (36%) were called active. Roughly 18% stayed inconclusive and do not appear here. This is one part of the list. Unmarked numbers belong to inactive results. No stated cut-off is given here; in the data, active means normalized growth mostly below about 0.91 (no sharp cut-off); inconclusive means no clear call, values can overlap the other calls; inactive means mostly above about 0.92.
# Assay: chemical genetic growth profiling, strain panel (AID 1159580);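 further: tested at 20 µM; growth read once vehicle control cultures reached saturation at 30 °C; 1 = growth at the plate median or of vehicle wells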
# Conditions: growth OD
# [1] = S. cerevisiae deletion strains, locus YAL013W, strain DEP1, stronger effect = lower value
# [2] = S. cerevisiae deletion strains, locus YBR229C, strain ROT2, stronger effect = lower value
# [3] = S. cerevisiae deletion strains, locus YDL101C, strain DUN1, stronger effect = lower value
# [4] = S. cerevisiae deletion strains, locus YDL134C, strain PPH21, stronger effect = lower value
# [5] = S. cerevisiae deletion strains, locus YDR150W, strain NUM1, stronger effect = lower value
# [6] = S. cerevisiae deletion strains, locus YEL061C, strain CIN8, stronger effect = lower value
# [7] = S. cerevisiae deletion strains, locus YGR078C, strain PAC10, stronger effect = lower value
# [8] = S. cerevisiae deletion strains, locus YHR030C, strain SLT2, stronger effect = lower value
# [9] = S. cerevisiae deletion strains, locus YHR087W, strain rtc3, stronger effect = lower value
# [10] = S. cerevisiae deletion strains, locus YJL187C, strain SWE1, stronger effect = lower value
# [11] = S. cerevisiae deletion strains, locus YJR043C, strain POL32, stronger effect = lower value
# [12] = S. cerevisiae deletion strains, locus YJR075W, strain HOC1, stronger effect = lower value
# [13] = S. cerevisiae deletion strains, locus YKL190W, strain CNB1, stronger effect = lower value
# [14] = S. cerevisiae deletion strains, locus YLR039C, strain RIC1, stronger effect = lower value
# [15] = S. cerevisiae deletion strains, locus YLR058C, strain SHM2 (second series), stronger effect = lower value
# [16] = S. cerevisiae deletion strains, locus YLR085C, strain ARP6, stronger effect = lower value
# [17] = S. cerevisiae deletion strains, locus YLR262C, strain YPT6, stronger effect = lower value
# [18] = S. cerevisiae deletion strains, locus YML094W, strain GIM5, stronger effect = lower value
# [19] = S. cerevisiae deletion strains, locus YMR219W, strain ESC1, stronger effect = lower value
# [20] = S. cerevisiae deletion strains, locus YMR263W, strain SAP30, stronger effect = lower value
# [21] = S. cerevisiae deletion strains, locus YNL153C, strain GIM3, stronger effect = lower value
# [22] = S. cerevisiae deletion strains, locus YNL298W, strain CLA4 (second series), stronger effect = lower value
# [23] = S. cerevisiae deletion strains, locus YNL322C, strain KRE1, stronger effect = lower value
# [24] = S. cerevisiae deletion strains, locus YNR030W, strain Alg12, stronger effect = lower value
# [25] = S. cerevisiae deletion strains, locus YOL006C, strain TOP1, stronger effect = lower value
# [26] = S. cerevisiae deletion strains, locus YPL055C, strain LGE1, stronger effect = lower value
# [27] = S. cerevisiae deletion strains, locus YPL241C, strain CIN2, stronger effect = lower value
# [28] = S. cerevisiae deletion strains, locus YPR135W, strain CTF4, stronger effect = lower value
# [29] = S. cerevisiae deletion strains, locus YGR229C, strain SMI1, stronger effect = lower value
smiles,measurement,setting,value
CCOC(=O)c1ccc2[nH]c(-c3ccccc3)cc(=O)c2c1,normalized growth,[1],1.02
same,normalized growth,[2],1
same,normalized growth,"S. cerevisiae deletion strains, locus YCL061C, strain MRC1, stronger effect = lower value",1.01
same,normalized growth,[3],1.01
same,normalized growth,[4],1.01
same,normalized growth,[5],1.02
same,normalized growth,[6],1.01
same,normalized growth,[7],1.01
same,normalized growth,[8],1.02
same,normalized growth,[9],1
same,normalized growth,[10],1.01
same,normalized growth,[11],1.01
same,normalized growth,[12],0.994
same,normalized growth,[13],1.01
same,normalized growth,[14],1.04
same,normalized growth,[15],1.01
same,normalized growth,[16],1.03
same,normalized growth,[17],1.03
same,normalized growth,[18],0.997
same,normalized growth,[19],1.01
same,normalized growth,[20],0.997
same,normalized growth,[21],1.01
same,normalized growth,[22],1.04
same,normalized growth,[23],1
same,normalized growth,[24],1.04
same,normalized growth,[25],1.04
same,normalized growth,[26],1.11
same,normalized growth,[27],1.03
same,normalized growth,[28],1.09
same,normalized growth,"S. cerevisiae strains, strain wild type, stronger effect = lower value",1.03
CCOC(=O)c1nc(-c2ccccc2)sc1C(=O)OCC,normalized growth,[1],1
same,normalized growth,[2],0.955
same,normalized growth,[3],0.999
same,normalized growth,[4],0.947
same,normalized growth,[5],1
same,normalized growth,[6],0.958
same,normalized growth,[7],0.973
same,normalized growth,[29],0.958
same,normalized growth,[8],0.735
same,normalized growth,[9],0.958
same,normalized growth,[10],0.947
same,normalized growth,[11],0.973
same,normalized growth,[12],0.907
same,normalized growth,[13],0.961
same,normalized growth,[14],0.716 (active)
same,normalized growth,[15],0.968
same,normalized growth,[16],0.833
same,normalized growth,[17],0.814 (active)
same,normalized growth,[18],0.921
same,normalized growth,[19],0.963
same,normalized growth,[20],0.977
same,normalized growth,[21],0.995
same,normalized growth,[22],0.766 (active)
same,normalized growth,[23],0.981
same,normalized growth,[24],0.912
same,normalized growth,[25],0.718 (active)
same,normalized growth,[26],0.979
same,normalized growth,[27],0.921
same,normalized growth,[28],0.741
CN=c1nc(-c2ccccc2)n(-c2ccccc2)s1,normalized growth,[1],0.969
same,normalized growth,"S. cerevisiae deletion strains, locus YAL040C, strain CLN3, stronger effect = lower value",0.983
same,normalized growth,"S. cerevisiae deletion strains, locus YCL061C, strain MRC1 (second series), stronger effect = lower value",0.984
same,normalized growth,[5],0.973
same,normalized growth,"S. cerevisiae deletion strains, locus YDR363W, strain ESC2, stronger effect = lower value",0.983
same,normalized growth,"S. cerevisiae deletion strains, locus YER002W, strain NOP16, stronger effect = lower value",0.982
same,normalized growth,[29],0.905
same,normalized growth,"S. cerevisiae deletion strains, locus YMR307W, strain GAS1, stronger effect = lower value",0.947
same,normalized growth,[21],0.905
same,normalized growth,"S. cerevisiae deletion strains, locus YNL175C, strain NOP13, stronger effect = lower value",0.978
same,normalized growth,"S. cerevisiae deletion strains, locus YNL197C, strain WHI3, stronger effect = lower value",0.99
same,normalized growth,"S. cerevisiae deletion strains, locus YNL224C, strain SQS1, stronger effect = lower value",0.987
same,normalized growth,[23],0.978
same,normalized growth,"S. cerevisiae deletion strains, locus YOR083W, strain WHI5 (second series), stronger effect = lower value",0.961
same,normalized growth,[27],0.982
